PubChem BioAssay (NCI)
About 79,000 compounds went through this panel and 15% of them were active in at least one assay; those are over-represented in the sample as a whole. Calls of active or inactive are those of the source. Rule as the data show it: active = growth inhibition above about 70%; inactive = the rest.

What was measured:
[1] = NCI Yeast Anticancer Drug Screen. Data for the rad52 strain (AID 147);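 also: 0% = growth of vehicle-treated control cultures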; settings: S. cerevisiae rad52 mutant growth inhibition, stronger effect = higher value
In short: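 Yeast strain carrying a DNA damage repair alteration was exposed to test compounds. Growth inhibition was measured relative to vehicle-treated controls.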

[2] = NCI Yeast Anticancer Drug Screen. Data for the wt1 strain (AID 149);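 also: 0% = growth of vehicle-treated wt1 cultures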; settings: S. cerevisiae wt1 strain (SPY 50644) growth inhibition, stronger effect = higher value
In short: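 Growth inhibition read against vehicle controls after compound exposure of the wt1 yeast strain.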

[3] = NCI Yeast Anticancer Drug Screen. Data for the rad50EPP+ strain (AID 151);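 also: 0% = growth of vehicle-treated control cultures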; settings: S. cerevisiae rad50 mutant strain, stronger effect = higher value
In short: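 Yeast strain carrying rad50 alteration (rad50EPP+) exposed to compounds; growth inhibition measured relative to vehicle-treated controls.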

[4] = NCI Yeast Anticancer Drug Screen. Data for the mgt1 strain (AID 153); settings: S. cerevisiae mgt1 mutant growth inhibition, stronger effect = higher value
In short: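 Yeast mgt1 strain (DNA repair/cell-cycle alteration panel) exposed to compounds; growth inhibition measured relative to vehicle-treated controls.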

[5] = NCI Yeast Anticancer Drug Screen. Data for the rad50 strain (AID 155);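 also: 0% = growth of vehicle-only cultures of the same strain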; settings: S. cerevisiae rad50 strain growth inhibition, stronger effect = higher value
In short: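 Readout: growth inhibition relative to vehicle-treated cultures. Compound exposure was carried out in a genetically defined yeast strain deficient in DNA damage repair.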

[6] = NCI Yeast Anticancer Drug Screen. Data for the mec2-1 strain (AID 157); settings: S. cerevisiae mec2-1 strain, stronger effect = higher value
In short: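 mec2-1 yeast strain, carrying an alteration in DNA damage repair or cell cycle control, was exposed to compounds; growth inhibition was measured relative to vehicle-treated controls.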

[7] = NCI Yeast Anticancer Drug Screen. Data for the rad14 strain (AID 159);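 also: 0% = growth of vehicle-treated control cultures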; settings: S. cerevisiae rad14 strain growth inhibition, stronger effect = higher value
In short: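 Growth inhibition vs vehicle controls; genetically altered yeast strain (DNA damage repair defect) treated with test compounds.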

[8] = NCI Yeast Anticancer Drug Screen. Data for the sgs1 mgt1 strain (AID 161);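 also: 0% = growth of cultures given vehicle only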; settings: S. cerevisiae sgs1 mgt1 strain, stronger effect = higher value
In short: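 Compounds are added to genetically altered yeast, and growth is compared with cultures given vehicle alone to give percent inhibition.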

[9] = NCI Yeast Anticancer Drug Screen. Data for the cln2 rad14 strain (AID 165);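 also: 0% = growth equal to vehicle treated cultures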; settings: S. cerevisiae cln2 rad14 strain, stronger effect = higher value
In short: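 Yeast carrying cln2 and rad14 alterations (cell cycle control and DNA damage repair) were exposed to compounds. Growth inhibition was measured against vehicle-treated controls.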

[10] = NCI Yeast Anticancer Drug Screen. Data for the bub3 strain (AID 167); settings: S. cerevisiae bub3 mutant strain, stronger effect = higher value
In short: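 Readout: yeast growth inhibition, expressed relative to vehicle-only wells. The test organism is a mutant strain from a panel with lesions in DNA repair or checkpoint genes.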

[11] = NCI Yeast Anticancer Drug Screen. Data for the wt2 strain (AID 169);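 also: 0% = growth of vehicle-treated yeast cultures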; settings: S. cerevisiae wt2 strain growth inhibition, stronger effect = higher value
In short: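 Yeast cells were exposed to test compounds, and growth inhibition was measured relative to vehicle-treated controls.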

[12] = NCI Yeast Anticancer Drug Screen. Data for the mlh1 strain (AID 171);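 also: 0% = growth of vehicle-treated control cultures of the same strain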; settings: S. cerevisiae mlh1 strain growth inhibition, stronger effect = higher value
In short: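 Yeast carrying a defined genetic alteration in DNA damage repair or cell cycle control were exposed to test compounds. Growth inhibition was measured relative to vehicle-treated controls.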

[13] = NCI Yeast Anticancer Drug Screen. Data for the sgs1 strain (AID 173);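 also: 0% = growth of vehicle-only control cultures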; settings: S. cerevisiae sgs1 mutant, stronger effect = higher value
In short: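 Yeast mutant strains carrying defined defects in DNA damage repair or cell cycle control were exposed to test compounds. Growth inhibition was scored against vehicle-treated controls.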

[14] = NCI Yeast Anticancer Drug Screen. Data for the mlh1 rad18 strain (AID 175); settings: S. cerevisiae mlh1 rad18 strain growth inhibition, stronger effect = higher value
In short: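 Growth inhibition of the yeast strain was measured after compound exposure and expressed relative to vehicle-treated controls. The strain carries defined defects in DNA damage repair.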

[15] = NCI Yeast Anticancer Drug Screen. Data for the rad18 strain (AID 177); settings: S. cerevisiae rad18 mutant growth inhibition, stronger effect = higher value
In short: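 Yeast carrying a defined DNA damage repair alteration were exposed to compounds. Growth inhibition was expressed relative to vehicle-treated controls.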

[16] = NCI Yeast Anticancer Drug Screen. Data for the CLN2oe strain (AID 163);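 also: 0% = growth of vehicle-only control cultures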; settings: S. cerevisiae CLN2oe strain, stronger effect = higher value
In short: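 Yeast cells carrying a defined cell-cycle control alteration were exposed to test compounds. Growth inhibition was scored against vehicle-treated control cultures.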

[17] = at 5.0 µM (retest, dose inferred, filed as 0.5)
[18] = at 50.0 µM (retest, dose inferred, filed as 5.0)

Measured: growth inhibition

CC1=CC(C)(C)SC(SSSC2=NC(C)=CC(C)(C)S2)=N1
inactive: [1]; at 1.2 µM -3% | [1]; at 3.7 µM -3% | [1]; at 11.0 µM 0% | [1]; at 33.0 µM 7% | [2]; at 1.2 µM -3% | [2]; at 3.7 µM -2% | [2]; at 11.0 µM 0% | [2]; at 33.0 µM 7% | [2]; at 100.0 µM 39% | [3]; at 1.2 µM -1% | [3]; at 3.7 µM -1% | [3]; at 11.0 µM 0% | [3]; at 33.0 µM 2% | [3]; at 100.0 µM 31% | [4]; at 1.2 µM -8% | [4]; at 3.7 µM 1% | [4]; at 11.0 µM 3% | [4]; at 33.0 µM 7% | [5]; at 1.2 µM -17% | [5]; at 3.7 µM -4% | [5]; [17] -6% | [5]; at 11.0 µM -4% | [5]; at 33.0 µM 1% | [5]; [18] 48% | [5]; at 50.0 µM 15.6% | [5]; at 100.0 µM 65% | [6]; at 1.2 µM -2% | [6]; at 3.7 µM -4% | [6]; [17] 0% | [6]; at 11.0 µM 0% | [6]; at 33.0 µM 8% | [6]; [18] 15% | [6]; at 50.0 µM 10.7% | [6]; at 100.0 µM 42% | [7]; at 1.2 µM -6% | [7]; at 3.7 µM -5% | [7]; at 11.0 µM -3% | [7]; at 33.0 µM 8% | [8]; [17] -10% | [8]; [18] 61% | [8]; at 50.0 µM 39.2% | [9]; [17] -9% | [9]; [18] 6% | [9]; at 50.0 µM 2.9% | [10]; at 1.2 µM -2% | [10]; at 3.7 µM -2% | [10]; [17] -1% | [10]; at 11.0 µM 1% | [10]; at 33.0 µM 1% | [10]; [18] 24% | [10]; at 50.0 µM -3.25% | [10]; at 100.0 µM 56% | [11]; at 1.2 µM -5% | [11]; at 3.7 µM -6% | [11]; at 11.0 µM -4% | [11]; at 33.0 µM 4% | [12]; at 1.2 µM -5% | [12]; at 3.7 µM -4% | [12]; at 11.0 µM 0% | [12]; at 33.0 µM 11% | [13]; at 1.2 µM -4% | [13]; at 3.7 µM -2% | [13]; at 11.0 µM 0% | [13]; at 33.0 µM 14% | [14]; [17] -4% | [14]; [18] 42% | [14]; at 50.0 µM 29.8% | [15]; at 1.2 µM -4% | [15]; at 3.7 µM 0% | [15]; at 11.0 µM 7% | [15]; at 33.0 µM 23%
active: [1]; at 100.0 µM 78% | [4]; at 100.0 µM 89% | [7]; at 100.0 µM 90% | [11]; at 100.0 µM 85% | [12]; at 100.0 µM 88% | [13]; at 100.0 µM 89% | [15]; at 100.0 µM 88%

OC1(C#CI)CCCCC1
active: [1]; at 11.0 µM 96% | [1]; at 33.0 µM 98% | [1]; at 100.0 µM 99% | [2]; at 11.0 µM 96% | [2]; at 33.0 µM 99% | [2]; at 100.0 µM 99% | [3]; at 11.0 µM 96% | [3]; at 33.0 µM 99% | [3]; at 100.0 µM 99% | [4]; at 11.0 µM 88% | [4]; at 33.0 µM 99% | [4]; at 100.0 µM 99% | [5]; at 11.0 µM 98% | [5]; at 33.0 µM 99% | [5]; [18] 97% | [5]; at 50.0 µM 99.7% | [5]; at 100.0 µM 99% | [6]; at 11.0 µM 89% | [6]; at 33.0 µM 99% | [6]; [18] 98% | [6]; at 50.0 µM 99.5% | [6]; at 100.0 µM 100% | [7]; at 11.0 µM 98% | [7]; at 33.0 µM 99% | [7]; at 100.0 µM 100% | [8]; [18] 97% | [8]; at 50.0 µM 98.6% | [16]; at 11.0 µM 82% | [16]; at 33.0 µM 99% | [16]; at 100.0 µM 99% | [9]; [18] 98% | [9]; at 50.0 µM 99.2% | [10]; at 11.0 µM 97% | [10]; at 33.0 µM 99% | [10]; [18] 97% | [10]; at 50.0 µM 99.3% | [10]; at 100.0 µM 99% | [12]; at 11.0 µM 96% | [12]; at 33.0 µM 99% | [12]; at 100.0 µM 99% | [13]; at 11.0 µM 96% | [13]; at 33.0 µM 99% | [13]; at 100.0 µM 99% | [14]; [18] 97% | [14]; at 50.0 µM 99.1% | [15]; at 11.0 µM 96% | [15]; at 33.0 µM 99% | [15]; at 100.0 µM 99%
inactive: [1]; at 1.2 µM 1% | [1]; at 3.7 µM 43% | [2]; at 1.2 µM -4% | [2]; at 3.7 µM 38% | [3]; at 1.2 µM -16% | [3]; at 3.7 µM 40% | [4]; at 1.2 µM -7% | [4]; at 3.7 µM -3% | [5]; at 1.2 µM -6% | [5]; at 3.7 µM 58% | [5]; [17] 67% | [6]; at 1.2 µM -4% | [6]; at 3.7 µM 6% | [6]; [17] -18% | [7]; at 1.2 µM -2% | [7]; at 3.7 µM 32% | [8]; [17] -20% | [16]; at 1.2 µM -11% | [16]; at 3.7 µM -5% | [9]; [17] -28% | [10]; at 1.2 µM -19% | [10]; at 3.7 µM 12% | [10]; [17] -35% | [12]; at 1.2 µM -14% | [12]; at 3.7 µM 17% | [13]; at 1.2 µM 1% | [13]; at 3.7 µM 37% | [14]; [17] -52% | [15]; at 1.2 µM 3% | [15]; at 3.7 µM 60%

N#CCCC1C(C#N)C2(Cl)CC1(Cl)C(Cl)=C2Cl (stereo unspecified)
active: [1]; at 33.0 µM 81% | [1]; at 100.0 µM 98% | [2]; at 100.0 µM 98% | [3]; at 100.0 µM 84% | [4]; at 100.0 µM 98% | [5]; at 33.0 µM 84% | [5]; [18] 89% | [5]; at 50.0 µM 89.9% | [5]; at 100.0 µM 97%
inactive: [1]; at 1.2 µM -15% | [1]; at 3.7 µM -6% | [1]; at 11.0 µM -2% | [2]; at 1.2 µM -1% | [2]; at 3.7 µM 8% | [2]; at 11.0 µM 1% | [2]; at 33.0 µM 61% | [3]; at 1.2 µM -4% | [3]; at 3.7 µM -20% | [3]; at 11.0 µM -22% | [3]; at 33.0 µM 4% | [4]; at 1.2 µM -38% | [4]; at 3.7 µM -46% | [4]; at 11.0 µM -38% | [4]; at 33.0 µM 6% | [5]; at 1.2 µM -10% | [5]; at 3.7 µM 7% | [5]; [17] -23% | [5]; at 11.0 µM 1% | [6]; at 1.2 µM -29% | [6]; at 3.7 µM -8%
